Source: PubChem (several laboratories)
ABHD5 PLIN5 PPI: ABHD5-PLIN5 protein interaction inhibition | Q00G26+Q8WTS1 | Split G. princeps luciferase complementation, luminescence, 4 h | inhibition, % at 4 µM | actives 0.78% (n = 360,000);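 active means inhibition above the mean inhibition across every tested compound plus 3 SD, cut at about 22% in these data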;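 further: 0% = DMSO only wells and the 100% control is not disclosed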
ALR H2O2 inh: human ALR oxidase inhibition via reduced H2O2; AID 485317; actives 3.8% (n = 290,000); inhibition, % (concentration not given with the values); purified ALR, DTT oxidation, H2O2 HRP-luminol luminescence;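 active means mean replicate inhibition above about 79%, with every replicate also reaching it, limit read from the data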
LANA-H2B inh: blocks KSHV LANA binding to histone H2A/H2B; AID 2629; cell-free LANA-H2A/H2B peptide, fluorescence polarization; actives 0.6% (n = 320,000); inhibition, % (concentration not given with the values); in the data active means inhibition mostly above about 10%, no sharp cut-off; inactive means mostly below about 6.7%
PRMT1 FP inh: blocks human protein arginine methyltransferase 1. Q99873. recombinant PRMT1, activity-based probe fluorescence polarization. inhibition, % at 2.79 µM. actives 1.3% (n = 370,000). AID 652257;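 active means inhibition above about 21% made by adding two undisclosed values, limit read from the data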
Target sequence (Q99873 whole entry, looked up): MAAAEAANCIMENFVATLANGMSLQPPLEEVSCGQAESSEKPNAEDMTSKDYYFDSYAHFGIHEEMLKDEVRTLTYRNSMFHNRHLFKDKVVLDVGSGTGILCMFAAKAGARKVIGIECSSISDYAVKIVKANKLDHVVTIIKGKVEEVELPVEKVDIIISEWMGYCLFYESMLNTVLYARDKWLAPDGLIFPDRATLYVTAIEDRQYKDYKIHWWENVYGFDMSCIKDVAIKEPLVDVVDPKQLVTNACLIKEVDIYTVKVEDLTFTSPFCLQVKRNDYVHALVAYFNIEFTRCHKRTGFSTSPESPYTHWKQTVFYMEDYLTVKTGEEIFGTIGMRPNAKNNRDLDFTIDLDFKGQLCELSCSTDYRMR
Rtt109 HAT inh: blocks Candida albicans Rtt109/Vps75 acetyltransferase activity | purified Rtt109/Vps75, ThioGlo CoA-SH fluorescence, 4 h | AID 540336 | actives 0.16% (n = 330,000) | inhibition, % at 34.9 µM;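 active means inhibition of at least 50% in every replicate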
rCAG binder: molecules binding r(CAG) RNA repeats | r(CAG) RNA repeat, TO-PRO-1 dye displacement fluorescence | inhibition, % at 3 µM | actives 1.3% (n = 370,000) | AID 651821;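 active means inhibition above the plate cutoff, the mean of all test compounds on that plate plus 3 SD, cut at about 35% in these data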;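 further: 0% = DMSO alone and 100% = 100 µM mitoxantrone as full dye displacement; higher means more dye released from RNA so lower well fluorescence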
Active calls of the source: *; · = no result given. This is a sample that favours compounds with a hit; in the whole collection about 5.9% have one here.

SMILES	ABHD5 PLIN5 PPI	ALR H2O2 inh	LANA-H2B inh	PRMT1 FP inh	Rtt109 HAT inh	rCAG binder
CC(C)c1nc(SCC(=O)N2CCCCCC2)c2c(=O)n(C)c(=O)n(C)c2n1	-3	-12	53*	3	-13	-11
COc1ccccc1C(=O)Nc1ccc(NC(=O)C2CCCCC2)nc1	9	·	-6	-2	-2	0
Cc1ccc2cc(/C=N/NC(=O)c3ccc(F)cc3)c(Cl)nc2c1	-2	28	0	6	-39	-2
O=C(NCc1cccc(Cl)c1)c1ccncc1	3	-8	-5	-3	-1	0
Cc1ccc(NC(=O)Cc2nc(-c3c[nH]c(C(=O)N4CCCC4)c3)cs2)c(C)c1	4	98*	0	-1	-3	12
CC[C@@H](C)[C@@H]1CN([C@@H](C)CN2CCC[C@H]2CN2C(N)=NC[C@H]2CC(C)C)C(=N)N1CCc1ccc(Cl)c(Cl)c1	30*	2	1	-2	38	12
O=C(N/N=C/c1cccc2ccccc12)c1ccncc1	-8	-8	1	3	-2	-2
CC(=O)N(CCC(c1ccccc1)c1ccco1)Cc1cccs1 (stereo not given)	12	11	1	6	0	0
C[C@@H]1CN([C@@H](C)CO)S(=O)(=O)c2ccc(Br)cc2O[C@H]1CN(C)C(=O)Cc1cccnc1	-6	·	·	1	·	0
N#Cc1ccc(NC(=O)OC2CC3CC2[C@H]2CCCCN2[C@H]3Cc2ccccc2)cc1 (stereo not given in full)	·	·	·	-2	·	7
Nn1c(COc2ccccc2F)nnc1SCC(=O)NCC1CCCO1 (stereo not given)	4	·	·	0	·	2
Cc1cc(C)c(S(=O)(=O)N2CCN(C(=O)c3cc4ccccc4oc3=O)CC2)c(C)c1	5	5	3	-1	-2	3
Cc1nnc(NC(=O)C2CC(=O)N(c3ccc4c(c3)OCCO4)C2)s1 (stereo not given)	-5	·	21*	-5	-4	0
COc1ccc(-c2c(C)c3ccc(O)cc3oc2=O)cc1OC	-7	6	-3	-4	-83	1
Cc1[nH]c(=O)c(C#N)c(C)c1[N+](=O)[O-]	-6	·	13*	5	-2	-3
Cn1nnc2c[n+](CC(=O)c3ccc4ccccc4c3)cc(Br)c21	3	4	-1	7	6	9
COc1ccc(C2N3CC4(C)CN2CC(C)(C3)C4)cc1OC (stereo not given)	-7	·	6.4*	-1	1	-2
O=C(N/N=C\c1c[nH]c2ccccc12)c1ccc(O)cc1	-2	46	74*	11	-15	2
CC(=O)Nc1cccc(NC(=O)c2cccc(-c3ccc(O)cc3)c2)c1	1	99*	-2	3	7	3
Oc1ccc(/C=N/Nc2ccc(Cl)nn2)cc1O	3	99*	3	3	·	2
O=[N+]([O-])c1cccc(-c2cc3ccccc3[nH]2)c1	-10	0	-2	-4	3	9
COc1ccc(S(=O)(=O)N2CCC(C(=O)NC3CC3)CC2)cc1OC	0	1	6	1	6	-4
O=C1c2cccc([N+](=O)[O-])c2C(=O)N1c1ccccc1	-3	-8	-1	-2	·	2
C#CCOCCOCCOCCNc1nc(N2CCN(C(=O)CCCCCCCCCCNC(=O)[C@@H](CCSC)n3cc(CCO)nn3)CC2)nc(N2CCN(C(=O)CCCCCCCCCCNC(=O)[C@H](CCC(=O)O)n3cc(CCCCCN)nn3)CC2)n1	41*	-6	-5	·	9	·
Cc1ccc(/C=N\Nc2nc3ccc(Cl)cc3[nH]2)o1	-3	95*	0	0	5	9
SMILES	ABHD5 PLIN5 PPI	ALR H2O2 inh	LANA-H2B inh	PRMT1 FP inh	Rtt109 HAT inh	rCAG binder
COc1ccccc1-c1nnc2n1N=C(c1ccc(O)c(O)c1)CS2	2	99*	6	·	13	·
O=C(CCn1ccc2cc(S(=O)(=O)N3CCCC3)ccc21)NCCc1ccccc1	-3	-8	0	1	8	2
CCCn1cc(CCC(=O)Nc2ccc(Oc3cccnc3)cc2)c2ccccc21	·	·	·	-2	·	4
CNC(=S)N(CCc1c(C)[nH]c2ccccc12)Cc1cccnc1	4	100*	4	-1	-2	-1
COCCNS(=O)(=O)c1ccc2c(c1)C(=NO)c1cc(S(=O)(=O)NCCOC)ccc1-2	9	·	0	-4	52*	12
O=C1CCCN1CCCNc1nc(NCc2ccccc2)nc2ccsc12	-3	·	·	0	·	1
Cc1ccc(C2=NNC(=Nc3ccc(F)cc3)SC2)cc1	-19	·	·	-8	-3	4
